# Screening data: PubChem BioAssay, several laboratories
# Shown are actives, neighbours in structure and some others; about 2.3% of the full set was active somewhere.
# HTR1E agonist – agonists of human 5-HT1E serotonin receptor | P28566 | CHO 5-HT1E Ga15 NFAT-bla reporter, FRET; 0% DMSO wells, 100% control agonist wells | activation, % at 6 µM | 0.69% of 65,000 active | AID 574;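 active = activation above a set limit, the screen-wide mean activation plus 3 SD, cut at about 8.5% in these data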;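 note: 100% = positive control agonist at 1 µM giving full maximal response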
# 5HT1E antag – antagonists of human 5-HT1E serotonin receptor. 0.99% of 65,000 active. AID 571. CHO 5-HT1E Ga15 NFAT-bla reporter, FRET, antagonist. inhibition, % at 6 µM. P28566;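 active = inhibition above a set limit, the mean inhibition across every tested compound plus 3 SD, cut at about 29% in these data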;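 note: signal is the 460 over 535 nm emission ratio of beta-lactamase substrate; 0% = agonist plus DMSO wells and 100% = wells without agonist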
# mHtt clearance – compounds clearing mutant huntingtin protein; 0.42% of 47,000 active; AID 853; HeLa Exon1htt(103Q)mCFP, aggregate imaging; zero = plate's median compound well; inhibition, % at 1.5 µM;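 active = inhibition of aggregate fluorescence above about 70%, also judged a hit by eye on the cell image, limit read from the data, passing the limit was not always enough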;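 note: cells exposed to compound for three days before fixation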
# 5-HT1A blocker – 5-HT1a (human) receptor antagonism | P08908 | CHO 5-HT1a Ga15 NFAT-bla reporter, antagonist mode | inhibition, % at 10 µM | 0.68% of 62,000 active;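 active = inhibition above the mean of all tested compounds plus 3 SD, cut at about 43% in these data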;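 note: receptor stimulated by 5-CT agonist at 100 nM near EC80; beta-lactamase reporter measured by ratiometric fluorescence of a cleavable substrate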
# Target sequence (P08908 whole entry, looked up): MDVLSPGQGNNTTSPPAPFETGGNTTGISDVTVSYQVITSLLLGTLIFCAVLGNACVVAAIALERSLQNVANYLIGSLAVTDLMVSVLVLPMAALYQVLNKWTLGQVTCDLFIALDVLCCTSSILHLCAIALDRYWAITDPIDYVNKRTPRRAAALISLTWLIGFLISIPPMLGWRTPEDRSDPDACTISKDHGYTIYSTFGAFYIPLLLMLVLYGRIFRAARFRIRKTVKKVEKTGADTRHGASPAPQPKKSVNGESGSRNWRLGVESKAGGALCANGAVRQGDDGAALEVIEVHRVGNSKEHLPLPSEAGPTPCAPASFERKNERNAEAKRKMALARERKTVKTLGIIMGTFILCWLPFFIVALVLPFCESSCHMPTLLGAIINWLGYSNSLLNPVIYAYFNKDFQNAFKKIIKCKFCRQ
# HTR1A agonist – 5-HT1a (human) receptor agonism; 0.56% of 65,000 active; CHO 5-HT1a Ga15 NFAT-bla reporter, FRET ratio; 0% basal, 100% maximal reference agonist; AID 567; activation, % at 10 µM;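 active = activation above the screen-wide mean activation plus 3 SD, cut at about 19% in these data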;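 note: 0% = DMSO wells and 100% = 5-CT at EC100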
# The depositor's hits bear a star; / = not tested or not shown.
SMILES,HTR1E agonist,5HT1E antag,mHtt clearance,5-HT1A blocker,HTR1A agonist
N#Cc1nc(COc2ccc(F)cc2)oc1N1CCN(Cc2ccccc2)CC1,1,-2,/,35,-2
Cc1ccc(Nc2cc(C)nn2-c2nc(C)cc(=O)[nH]2)cc1,0,74*,/,61*,-8
O=C(NC(=O)N1CCN(c2cccc(Cl)c2)CC1)c1ccccc1,14*,8,0,12,3
NC(=O)c1ccccc1NC(=O)NC1CCCCC1,/,/,7,/,/
O=C(OCC(=O)N1CCN(c2ccccc2)CC1)c1cccc(Cl)c1,/,/,68,/,/
COc1ccc(N2C(=O)C3CCCN3C2c2cccc(Br)c2)cc1 (stereo unspecified),0,-5,-76,-7,0
CCn1c(SCC(=O)OC)nc2sc3c(c2c1=O)CCC3,/,/,-4,/,/
Cc1ccc2[nH]c(=O)c(N3CCOCC3)c(-c3ccccc3)c2c1,0,11,42,52*,4
O=c1nc(C(F)(F)F)nc2ccccn12,-1,-4,62,9,21*
CCOC(=O)COn1c(=O)c(-c2ccc(OC)c(OC)c2)[n+]([O-])c2ccccc21,0,-1,74*,/,-3
OC1(c2cccc(C(F)(F)F)c2)CCN(c2ncnc3c2[nH]c2ccc(F)cc23)CC1,0,35*,/,15,0
CC1CCN(C(=O)CN2C(=O)c3ccccc3S2(=O)=O)CC1,-1,-7,-10,0,38*
CCOC(=O)CCS(=O)(=O)c1nc(-c2ccccc2)cc(C(F)(F)F)n1,1,54*,36,86*,0
CCN(c1ccccc1)c1cc(C)nc2ncnn12,1,-18,/,5,2
CCn1cc(C(=O)OCC(=O)Nc2ccc(S(=O)(=O)N3CCCC3)cc2)c(=O)c2ccc(C)nc21,0,0,/,-18,4
O=C1C2C3C=CC(CO)(O3)C2C(=O)N1c1ccc(-c2ccccc2)cc1 (stereo unspecified),0,61*,-83,88*,-6
COc1ccc2[nH]cc(C(O)CN3CCN(c4ccccc4)CC3)c2c1 (stereo unspecified),0,-4,-27,13,1
COc1cc(OC)cc(C(=O)Nc2ccc(-n3cnnn3)c(C)c2)c1,36*,22,-83,17,-5
Cc1noc(C)c1COc1cccc(C(=O)OCC(=O)N2CC(=O)Nc3ccccc32)c1,-1,38*,/,32,-2
CC(C)CC(=O)Nc1ccc2oc(-c3ccncc3)nc2c1,0,0,/,-18,-2
Cc1c(O)c(CN2CCCCC2)cc2c1oc(=O)c1ccccc12,/,/,-20,/,/
O=C1c2ccccc2C(Nc2ccc(S(=O)(=O)N3CCCCCC3)cc2)N1Cc1ccco1 (stereo unspecified),0,5,/,13,44*
Cc1ccc(C2C3CN(C(C)C)CC=C3C(C#N)=C(N)C2(C#N)C#N)cc1 (stereo unspecified),4,-18,/,/,32*
COc1cccc(C2C=C(c3cccs3)Nc3ncnn32)c1OC (stereo unspecified),0,30*,/,26,-4
COc1cccc(-c2cn3nc(C)c(C)nc3n2)c1,1,-9,33,-10,-3
SMILES,HTR1E agonist,5HT1E antag,mHtt clearance,5-HT1A blocker,HTR1A agonist
O=C(CN1CCN(c2ccc(Cl)cc2)CC1)c1ccc2c(c1)OCO2,15*,15,38,5,-3
Cc1ccc(Cn2c(NCCc3ccccc3)nc3c2c(=O)n(C)c(=O)n3C)cc1,0,8,71*,9,3
CCn1c(=NC(=O)c2ccc(N3C(=O)CCC3=O)cc2)sc2c(OC)ccc(OC)c21,2,31*,/,12,1
CC1(C)CC(=O)C2=C(C1)Oc1nc3ccccc3cc1C2C(C#N)C#N (stereo unspecified),0,28,33,/,-1
CCC(C)(C(=O)NC1CCCCC1)N(Cc1ccco1)C(=O)c1ccc2c(c1)OCO2 (stereo unspecified),-1,-6,-30,44*,-1
CCc1cc(-c2[nH]ncc2-c2ccc3c(c2)OCO3)c(O)cc1O,0,15,/,33,-4
Cc1csc(SCC(=O)NC(=O)NCc2ccccc2)n1,-1,17,78*,-2,-4
CCOc1cc2c(cc1OCC)C(c1cc(OC)c(O)c(OC)c1)NCC2 (stereo unspecified),0,27,/,-6,-1
O=C(CSc1nc2ccccc2[nH]1)NCCCn1ccnc1,0,-1,/,10,-1
